High-throughput results deposited in PubChem BioAssay by several laboratories.
ADAM10 inh: inhibits human ADAM10 | O14672 | recombinant ADAM10, EDANS/DABCYL FRET peptide cleavage, 3 h | inhibition, % at 7 µM | actives 0.62% (n = 370,000) | AID 720582;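 active = inhibition above a per-campaign cutoff equal to the mean of compounds falling between control-based bounds plus 3 SD, cut at about 20% in these data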
Target sequence (O14672 214-748 limits assumed): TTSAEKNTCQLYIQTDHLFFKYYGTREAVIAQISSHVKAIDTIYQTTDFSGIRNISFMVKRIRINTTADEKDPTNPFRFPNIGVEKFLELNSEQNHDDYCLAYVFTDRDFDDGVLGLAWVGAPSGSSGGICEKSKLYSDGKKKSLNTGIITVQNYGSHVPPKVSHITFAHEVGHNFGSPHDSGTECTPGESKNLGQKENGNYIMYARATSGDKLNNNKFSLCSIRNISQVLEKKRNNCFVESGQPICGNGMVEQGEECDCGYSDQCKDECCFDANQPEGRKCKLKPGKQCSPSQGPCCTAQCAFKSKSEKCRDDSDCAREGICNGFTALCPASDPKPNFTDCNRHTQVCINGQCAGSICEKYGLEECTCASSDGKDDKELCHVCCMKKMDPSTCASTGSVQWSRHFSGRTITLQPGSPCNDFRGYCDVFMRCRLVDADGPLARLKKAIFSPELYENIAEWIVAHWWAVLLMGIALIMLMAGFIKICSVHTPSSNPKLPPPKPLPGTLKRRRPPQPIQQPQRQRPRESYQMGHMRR
ADAM17 inh: inhibitors of human ADAM17; P78536; recombinant ADAM17, EDANS/DABCYL FRET peptide cleavage; actives 0.83% (n = 370,000); inhibition, % at 6.95 µM; AID 720648;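 active = inhibition above the mean of compounds lying between control limits plus 3 SD, set per campaign, cut at about 8.5% in these data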
rCAG RNA binder: binds r(CAG) RNA repeats; inhibition, % at 3 µM; actives 1.3% (n = 370,000); r(CAG) RNA repeat, TO-PRO-1 dye displacement fluorescence;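 active = inhibition above the plate cutoff, the mean of all test compounds on that plate plus 3 SD, cut at about 35% in these data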;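 note: higher means more dye released from RNA so lower well fluorescence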
NR3A LBD binder: NR3A (human) ligand-binding domain modulation; NR3A LBD differential scanning fluorimetry, Tm shift; 0% = protein alone, 100% = glycine-bound protein; Tm shift relative to glycine control, % at 25 µM; actives 2.5% (n = 340,000); AID 1259313;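 active = melting temperature shift of at least 10% of the positive control shift, at one fixed dose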
proKLK7 act: activates the human kallikrein-7 zymogen | P49862 | purified proKLK7, EDANS-DABCYL substrate fluorescence; 100% is mature enzyme control, 0% vehicle | activation, % at 7 µM | actives 0.9% (n = 370,000) | AID 652039;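 active = activation above the mean of all tested compounds plus 3 SD, computed per campaign excluding outliers beyond control limits, cut at about 13% in these data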
AHR act: activators of human aryl hydrocarbon receptor; P35869; AHR-responsive luciferase reporter cells, luminescence; activation, % at 5 µM; actives 2.5% (n = 320,000); in the data active = activation above about 47%
ADAM10 confirm: human ADAM10 inhibition, confirmation; shares compounds with ADAM10 inh; ADAM10 QFRET peptide cleavage, EDANS fluorescence; inhibition, % at 6.95 µM; actives 1% (n = 2,100); AID 743208;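 active = inhibition above about 20% chosen separately for each screening run, limit read from the data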
ADAM17 ctr: ADAM17 inhibition, counter-screen for ADAM10 exosite hits. shares compounds with ADAM10 inh. ADAM17 QFRET peptide cleavage, EDANS fluorescence. inhibition, % at 6.95 µM. actives 0.5% (n = 2,100). AID 743214;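 active = mean triplicate inhibition above the solvent-only control wells' mean plus 3 SD, cut at about 12% in these data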
ADAM10 counter: counter-screen for ADAM17 exosite inhibitors: inhibitors of human ADAM10. actives 47% (n = 2,900). inhibition, % at 6.95 µM. recombinant ADAM10, EDANS/DABCYL FRET peptide cleavage, 3 h. shares compounds with ADAM17 inh;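 active = mean inhibition over the triplicate runs exceeds the activity threshold set in the earlier primary screen, cut at about 20% in these data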
ADAM17 confirm: confirmation of inhibitors of human ADAM17. shares compounds with ADAM17 inh. recombinant ADAM17, EDANS/DABCYL QFRET peptide cleavage. inhibition, % at 6.95 µM. actives 65% (n = 2,900);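 active = mean inhibition across replicates above the hit cutoff set in the primary screen, cut at about 8.5% in these data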
Large screens that a line does not name were inactive (follow-up assays come after a bar, where shown). Rows were chosen to be rich in hits. Some 7% of all compounds tested hit in one or more screens of this group.

OC(c1ccc(F)c(F)c1)c1nc(-c2ccc(F)c(Cl)c2)cs1 (centres undefined)	ADAM10 inh 22, ADAM17 inh 8.9 (no result: NR3A LBD binder, AHR act) | ADAM10 confirm inactive | ADAM17 ctr inactive | ADAM10 counter 36 | ADAM17 confirm 16
Cc1cc(C)nc(NC2=NCC(=O)N2c2ccc3c(c2)OCCO3)n1	none
O=C(Nc1ccc(Nc2ccccc2)cc1)c1c(F)c(F)c(F)c(F)c1F	ADAM10 inh 20.2, ADAM17 inh 14.4, NR3A LBD binder 14.9 | ADAM10 confirm inactive | ADAM17 ctr inactive | ADAM10 counter 29.6 | ADAM17 confirm 14.3
COc1ccc(NC(=O)/C(N=Nc2ccc(Cl)c(S(=O)(=O)Nc3ccc(Cl)cc3)c2)=C(\C)O)cc1	none
COc1ccc(-n2c(C)c(C(=O)O)c3cc(OC)c4ccccc4c32)cc1	none
COc1ccc2nc(SC(C)C(=O)NC3CCCCC3)[nH]c2c1 (centres undefined)	none (no result: AHR act)
C[C@@H]1CN([C@H](C)CO)C(=O)c2cc(NC(=O)Nc3ccc(C(F)(F)F)cc3)ccc2O[C@H]1CN(C)S(=O)(=O)c1cccs1	ADAM10 inh 28.8, ADAM17 inh 13.0, NR3A LBD binder 17.4 | ADAM10 confirm inactive | ADAM17 ctr inactive | ADAM10 counter 48.8 | ADAM17 confirm 32.8
Cc1ccc(S(=O)(=O)N2CCN(C(=O)COC(=O)CCOc3ccccc3)CC2)c(C)c1	none
CC(C)c1ccccc1NC(=O)COC(=O)c1cccnc1	none
C(=N\Nc1nncc2ccccc12)/c1cccnc1	none (no result: NR3A LBD binder, AHR act)
Cn1ccc(C(=O)N/N=C/c2c[nH]c3ccccc23)n1	none
CCCCCCCCNC(=O)C1CSCCS(=O)(=O)N1Cc1ccc(OC)cc1 (centres undefined)	none (no result: NR3A LBD binder, AHR act)
Cc1ccccc1-c1cnc(C(O)c2ccc(-c3ccccc3)cc2)[nH]1 (centres undefined)	ADAM10 inh 23.0, ADAM17 inh 9.1 (no result: NR3A LBD binder, AHR act) | ADAM10 confirm inactive | ADAM17 ctr inactive | ADAM10 counter inactive | ADAM17 confirm inactive
C[C@H]1O[C@@H](n2cc(F)c(=O)[nH]c2=O)[C@H](O)[C@@H]1O	none
Cc1ccc(S(=O)(=O)N2CCC(=O)N([C@H](COC(=O)Nc3ccccc3)Cc3ccccc3)CC2)cc1	ADAM10 inh 19.9, ADAM17 inh 8.9 (no result: NR3A LBD binder, AHR act) | ADAM10 confirm inactive | ADAM17 ctr inactive | ADAM10 counter inactive | ADAM17 confirm 13.0
CSc1cccc(NC(=O)CCCOc2ccc(Cl)cc2C)c1	ADAM10 inh 31.1, ADAM17 inh 19.0 | ADAM10 confirm inactive | ADAM17 ctr inactive | ADAM10 counter 38.0 | ADAM17 confirm 18.6
C[C@@H]1CCCCO[C@H](CN(C)S(=O)(=O)c2ccc(F)cc2)[C@@H](C)CN([C@H](C)CO)C(=O)c2cc(NC(=O)Nc3ccc(C(F)(F)F)cc3)ccc2O1	ADAM10 inh 27.4, ADAM17 inh 8.7 (no result: NR3A LBD binder, AHR act) | ADAM10 confirm inactive | ADAM17 ctr inactive | ADAM10 counter 45.0 | ADAM17 confirm 23.5
O=C(CSc1nnc(-c2cccnc2)n1-c1ccc(Cl)cc1)Nc1ccccc1-c1ccccc1	none (no result: NR3A LBD binder, AHR act)
O=C(O)CN1C(=O)C(=O)N(Cc2ccc(Cl)c(Cl)c2)C1=O	none
CCCOc1ccc(C(=O)Nc2ccc(N(C)C)cc2)cc1	none
O=[N+]([O-])c1cnccc1Nc1cccc(F)c1	none
COc1cc2c(cc1NC(=O)C(C)Sc1ccc(NC(C)=O)cc1)oc1ccccc12 (centres undefined)	ADAM10 inh 47, ADAM17 inh 22, NR3A LBD binder 16 | ADAM10 confirm inactive | ADAM17 ctr inactive | ADAM10 counter 32 | ADAM17 confirm 18
COc1ccc(Nc2nc(C)nc3c2oc2ccccc23)cc1	none (no result: NR3A LBD binder)
COc1ccc(C(O)c2nc(-c3cccc(C(C)C)c3)cs2)cc1 (centres undefined)	ADAM10 inh 21, ADAM17 inh 11 (no result: NR3A LBD binder, AHR act) | ADAM10 confirm inactive | ADAM17 ctr inactive | ADAM10 counter inactive | ADAM17 confirm 8.7
CCCCCOC(=O)C1=C(C)N(C)C(=O)NC1c1cc(Br)c(O)c(OC)c1 (centres undefined)	ADAM10 inh 20, ADAM17 inh 11 | ADAM10 confirm inactive | ADAM17 ctr inactive | ADAM10 counter inactive | ADAM17 confirm inactive
COc1ccc(/C=N\NC(=O)CN2CCN(Cc3ccccc3)CC2)cc1OCc1ccccc1	none (no result: NR3A LBD binder, AHR act)
Cc1ccc(NC(=O)Cc2ccc(Cl)c(Cl)c2)cc1S(=O)(=O)N(C)C	ADAM10 inh 28, ADAM17 inh 15 | ADAM10 confirm inactive | ADAM17 ctr inactive | ADAM10 counter inactive | ADAM17 confirm 9.6
CC(C)Cc1cc(C(=O)N2N=C(C(F)F)CC2(O)C(F)F)c2ccccc2n1 (centres undefined)	none
COc1ccc(S(=O)(=O)N(C)C[C@@H]2OCCCC[C@H](C)Oc3ccc(NC(=O)Nc4ccc(C(F)(F)F)cc4)cc3C(=O)N([C@H](C)CO)C[C@H]2C)cc1	ADAM10 inh 34.0, ADAM17 inh 13.2 (no result: NR3A LBD binder, AHR act) | ADAM10 confirm inactive | ADAM17 ctr inactive | ADAM10 counter 45.8 | ADAM17 confirm 24.4
COc1ccc(CNc2ccc3c(c2)nc(C)n3C)cc1	none
CCOc1ccc(CCN2C(=S)N([C@@H](Cc3ccc(O)cc3)CN3CCC[C@@H]3CN3C(=S)NC[C@@H]3CC(C)C)C[C@@H]2Cc2ccc(O)cc2)cc1	ADAM10 inh 23.0, ADAM17 inh 9.8 (no result: NR3A LBD binder, AHR act) | ADAM10 confirm inactive | ADAM17 ctr inactive | ADAM10 counter 47.3 | ADAM17 confirm 24.1
O=C(CCNC(=O)c1ccccc1)NNC(=O)COc1ccccc1Cl	none
O=C(c1cccs1)N1CCc2c([nH]c3ccccc23)C1c1ccc(Cl)cc1 (centres undefined)	ADAM10 inh 31, ADAM17 inh 19 | ADAM10 confirm inactive | ADAM17 ctr inactive | ADAM10 counter inactive | ADAM17 confirm 11
C=CCc1cccc(CNc2nc3ccccc3n2C)c1O	ADAM10 inh 20, ADAM17 inh 11 | ADAM10 confirm inactive | ADAM17 ctr inactive | ADAM10 counter 32 | ADAM17 confirm 17
Cc1ccc(SCC2(O)CCN(S(=O)(=O)c3ccc(Cl)cc3)CC2)cc1	ADAM10 inh 29, ADAM17 inh 17 | ADAM10 confirm inactive | ADAM17 ctr inactive | ADAM10 counter 28 | ADAM17 confirm 16
Cc1nnc(NC(=O)CSc2nnnn2Cc2ccccc2)s1	none
CC(C)c1ccc(N(CC(=O)NC2CCCC2)C(=O)CCC(=O)Nc2nccs2)cc1	none
